{"source": "the supplement of paper PMC3616981", "key": {"[1]": {"compound": "CC(C)c1cccc(C(C)C)c1N1C(=O)c2ccc(O)cc2C1=O", "experiment": "BioMAP readout fold decrease vs vehicle (vehicle/treated); higher = stronger decrease of the readout vs vehicle (values <1 mean increase)", "experimental": "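BioSeek BioMAP human primary cell (co-)culture systems (3C, 4H, LPS, SAg, BE3C, CASM3C, hDFCGF, KF3CT) treated with 5HPP-33 at 1.48, 4.44, 13.3 and 40 µM. Read-outs are protein levels by ELISA, proliferation and SRB total protein. Duplicate rows per assay are averaged as replicates. Tested in ToxCast Phase II for this study; exposure time not stated.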"}, "[2]": {"compound": "CC(C)c1cccc(C(C)C)c1N1C(=O)c2ccc(O)cc2C1=O", "experiment": "reporter fold induction vs vehicle; higher = higher reporter activity", "summary_of_the_method": "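Multiplexed cellular biosensor reporter system with cis response-element and trans nuclear-receptor transcription factor reporter constructs (48 cis, 25 trans) and homogeneous detection, tested in ToxCast Phase II at 8 concentrations (0.091–200 µM). Reporter activity is given as fold induction relative to vehicle control. Replicates were averaged where present.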"}}, "note": "± gives the standard deviation of the averaged measurements.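 Throughout, for BioMAP readout fold decrease vs vehicle (vehicle/treated): Co-cultures of keratinocytes, bronchial epithelial and smooth muscle cells, fibroblasts, HUVECs and PBMCs under stimuli like LPS, TNF-α, IFN-γ, IL-1β, TGF-β or EGF, SRB reflecting cytotoxicity.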", "data": [{"target": "BE3C_tPA", "values": [{"measurement": "BioMAP readout fold decrease", "setting": "[1]; 1.48 µM", "result": "0.995 ± 0.012"}, {"measurement": "BioMAP readout fold decrease", "setting": "[1]; 4.44 µM", "result": "0.805 ± 0.042"}, {"measurement": "BioMAP readout fold decrease", "setting": "[1]; 13.3 µM", "result": "1.1 ± 0.071"}, {"measurement": "BioMAP readout fold decrease", "setting": "[1]; 40 µM", "result": "1.59 ± 0.073"}]}, {"target": "BE3C_TGFb1", "values": [{"measurement": "BioMAP readout fold decrease", "setting": "[1]; 1.48 µM", "result": "1.05 ± 0.079"}, {"measurement": "BioMAP readout fold decrease", "setting": "[1]; 4.44 µM", "result": "1.09 ± 0.061"}, {"measurement": "BioMAP readout fold decrease", "setting": "[1]; 13.3 µM", "result": "1.117 ± 0.0036"}, {"measurement": "BioMAP readout fold decrease", "setting": "[1]; 40 µM", "result": "1.32 ± 0.1"}]}, {"target": "CASM3C_MCSF", "values": [{"measurement": "BioMAP readout fold decrease", "setting": "[1]; 1.48 µM", "result": "1.06 ± 0.033"}, {"measurement": "BioMAP readout fold decrease", "setting": "[1]; 4.44 µM", "result": "1.14 ± 0.044"}, {"measurement": "BioMAP readout fold decrease", "setting": "[1]; 13.3 µM", "result": "1.03 ± 0.035"}, {"measurement": "BioMAP readout fold decrease", "setting": "[1]; 40 µM", "result": "2.01 ± 0.034"}]}, {"target": "4H_VEGFRII", "values": [{"measurement": "BioMAP readout fold decrease", "setting": "[1]; 1.48 µM", "result": "1.07 ± 0.028"}, {"measurement": "BioMAP readout fold decrease", "setting": "[1]; 4.44 µM", "result": "1.03 ± 0.021"}, {"measurement": "BioMAP readout fold decrease", "setting": "[1]; 13.3 µM", "result": "1.2 ± 0.076"}, {"measurement": "BioMAP readout fold decrease", "setting": "[1]; 40 µM", "result": "1.45 ± 0.069"}]}, {"target": "4H_SRB", "values": [{"measurement": "BioMAP readout fold decrease", "setting": "[1]; 1.48 µM", "result": "1.05 ± 0.014"}, {"measurement": "BioMAP readout fold decrease", "setting": "[1]; 4.44 µM", "result": "1.12 ± 0.016"}, {"measurement": "BioMAP readout fold decrease", "setting": "[1]; 13.3 µM", "result": "1.25 ± 0.031"}, {"measurement": "BioMAP readout fold decrease", "setting": "[1]; 40 µM", "result": "1.44 ± 0.041"}]}, {"target": "CASM3C_LDLR", "values": [{"measurement": "BioMAP readout fold decrease", "setting": "[1]; 1.48 µM", "result": "1.1 ± 0.017"}, {"measurement": "BioMAP readout fold decrease", "setting": "[1]; 4.44 µM", "result": "1.188 ± 0.002"}, {"measurement": "BioMAP readout fold decrease", "setting": "[1]; 13.3 µM", "result": "0.969 ± 0.038"}, {"measurement": "BioMAP readout fold decrease", "setting": "[1]; 40 µM", "result": "2.21 ± 0.034"}]}, {"target": "SAg_Eselectin", "values": [{"measurement": "BioMAP readout fold decrease", "setting": "[1]; 1.48 µM", "result": "1.14 ± 0.027"}, {"measurement": "BioMAP readout fold decrease", "setting": "[1]; 4.44 µM", "result": "1.02 ± 0.041"}, {"measurement": "BioMAP readout fold decrease", "setting": "[1]; 13.3 µM", "result": "1.14 ± 0.087"}, {"measurement": "BioMAP readout fold decrease", "setting": "[1]; 40 µM", "result": "3.92 ± 0.27"}]}, {"target": "4H_Pselectin", "values": [{"measurement": "BioMAP readout fold decrease", "setting": "[1]; 1.48 µM", "result": "0.965 ± 0.074"}, {"measurement": "BioMAP readout fold decrease", "setting": "[1]; 4.44 µM", "result": "1.09 ± 0.095"}, {"measurement": "BioMAP readout fold decrease", "setting": "[1]; 13.3 µM", "result": "1.56 ± 0.019"}, {"measurement": "BioMAP readout fold decrease", "setting": "[1]; 40 µM", "result": "1.75 ± 0.032"}]}, {"target": "LPS_Eselectin", "values": [{"measurement": "BioMAP readout fold decrease", "setting": "[1]; 1.48 µM", "result": "1.07 ± 0.019"}, {"measurement": "BioMAP readout fold decrease", "setting": "[1]; 4.44 µM", "result": "1.17 ± 0.034"}, {"measurement": "BioMAP readout fold decrease", "setting": "[1]; 13.3 µM", "result": "1.24 ± 0.012"}, {"measurement": "BioMAP readout fold decrease", "setting": "[1]; 40 µM", "result": "1.91 ± 0.12"}]}, {"target": "BE3C_IL1a", "values": [{"measurement": "BioMAP readout fold decrease", "setting": "[1]; 1.48 µM", "result": "1.06 ± 0.13"}, {"measurement": "BioMAP readout fold decrease", "setting": "[1]; 4.44 µM", "result": "1.13 ± 0.015"}, {"measurement": "BioMAP readout fold decrease", "setting": "[1]; 13.3 µM", "result": "1.19 ± 0.015"}, {"measurement": "BioMAP readout fold decrease", "setting": "[1]; 40 µM", "result": "1.85 ± 0.082"}]}, {"target": "RXRa_TRANS", "values": [{"measurement": "reporter fold induction", "setting": "[2]; 0.091 µM", "result": 0.986}, {"measurement": "reporter fold induction", "setting": "[2]; 0.274 µM", "result": 0.983}, {"measurement": "reporter fold induction", "setting": "[2]; 0.823 µM", "result": 1.1}, {"measurement": "reporter fold induction", "setting": "[2]; 2.469 µM", "result": 0.957}, {"measurement": "reporter fold induction", "setting": "[2]; 7.407 µM", "result": 1.09}, {"measurement": "reporter fold induction", "setting": "[2]; 22.22 µM", "result": 1.31}, {"measurement": "reporter fold induction", "setting": "[2]; 66.67 µM", "result": 1.31}, {"measurement": "reporter fold induction", "setting": "[2]; 200 µM", "result": 1.84}]}, {"target": "SAg_PBMCCytotoxicity", "values": [{"measurement": "BioMAP readout fold decrease", "setting": "[1]; 1.48 µM", "result": "0.998 ± 0.065"}, {"measurement": "BioMAP readout fold decrease", "setting": "[1]; 4.44 µM", "result": "1.01 ± 0.078"}, {"measurement": "BioMAP readout fold decrease", "setting": "[1]; 13.3 µM", "result": "0.879 ± 0.028"}, {"measurement": "BioMAP readout fold decrease", "setting": "[1]; 40 µM", "result": "0.894 ± 0.028"}]}, {"target": "CASM3C_IL6", "values": [{"measurement": "BioMAP readout fold decrease", "setting": "[1]; 1.48 µM", "result": "0.923 ± 0.002"}, {"measurement": "BioMAP readout fold decrease", "setting": "[1]; 4.44 µM", "result": "0.9348 ± 0.0071"}, {"measurement": "BioMAP readout fold decrease", "setting": "[1]; 13.3 µM", "result": "0.8611 ± 0.001"}, {"measurement": "BioMAP readout fold decrease", "setting": "[1]; 40 µM", "result": "0.752 ± 0.0092"}]}, {"target": "AP_1_CIS", "values": [{"measurement": "reporter fold induction", "setting": "[2]; 0.091 µM", "result": 1.01}, {"measurement": "reporter fold induction", "setting": "[2]; 0.274 µM", "result": 0.867}, {"measurement": "reporter fold induction", "setting": "[2]; 0.823 µM", "result": 0.986}, {"measurement": "reporter fold induction", "setting": "[2]; 2.469 µM", "result": 0.984}, {"measurement": "reporter fold induction", "setting": "[2]; 7.407 µM", "result": 1.2}, {"measurement": "reporter fold induction", "setting": "[2]; 22.22 µM", "result": 1.44}, {"measurement": "reporter fold induction", "setting": "[2]; 66.67 µM", "result": 1.7}, {"measurement": "reporter fold induction", "setting": "[2]; 200 µM", "result": 0.71}]}, {"target": "ISRE_CIS", "values": [{"measurement": "reporter fold induction", "setting": "[2]; 0.091 µM", "result": 1.23}, {"measurement": "reporter fold induction", "setting": "[2]; 0.274 µM", "result": 0.874}, {"measurement": "reporter fold induction", "setting": "[2]; 0.823 µM", "result": 1.04}, {"measurement": "reporter fold induction", "setting": "[2]; 2.469 µM", "result": 0.962}, {"measurement": "reporter fold induction", "setting": "[2]; 7.407 µM", "result": 0.9}, {"measurement": "reporter fold induction", "setting": "[2]; 22.22 µM", "result": 0.883}, {"measurement": "reporter fold induction", "setting": "[2]; 66.67 µM", "result": 0.605}, {"measurement": "reporter fold induction", "setting": "[2]; 200 µM", "result": 0.362}]}, {"target": "SAg_IL8", "values": [{"measurement": "BioMAP readout fold decrease", "setting": "[1]; 1.48 µM", "result": "1.12 ± 0.039"}, {"measurement": "BioMAP readout fold decrease", "setting": "[1]; 4.44 µM", "result": "1.19 ± 0.029"}, {"measurement": "BioMAP readout fold decrease", "setting": "[1]; 13.3 µM", "result": "0.963 ± 0.026"}, {"measurement": "BioMAP readout fold decrease", "setting": "[1]; 40 µM", "result": "1.36 ± 0.052"}]}, {"target": "4H_MCP1", "values": [{"measurement": "BioMAP readout fold decrease", "setting": "[1]; 1.48 µM", "result": "1.01 ± 0.026"}, {"measurement": "BioMAP readout fold decrease", "setting": "[1]; 4.44 µM", "result": "0.699 ± 0.023"}, {"measurement": "BioMAP readout fold decrease", "setting": "[1]; 13.3 µM", "result": "0.623 ± 0.0095"}, {"measurement": "BioMAP readout fold decrease", "setting": "[1]; 40 µM", "result": "1.43 ± 0.071"}]}, {"target": "3C_Thrombomodulin", "values": [{"measurement": "BioMAP readout fold decrease", "setting": "[1]; 1.48 µM", "result": "1.06 ± 0.032"}, {"measurement": "BioMAP readout fold decrease", "setting": "[1]; 4.44 µM", "result": "0.9983 ± 0.0097"}, {"measurement": "BioMAP readout fold decrease", "setting": "[1]; 13.3 µM", "result": "0.939 ± 0.01"}, {"measurement": "BioMAP readout fold decrease", "setting": "[1]; 40 µM", "result": "0.984 ± 0.054"}]}, {"target": "hDFCGF_CollagenIII", "values": [{"measurement": "BioMAP readout fold decrease", "setting": "[1]; 1.48 µM", "result": "1.123 ± 0.0039"}, {"measurement": "BioMAP readout fold decrease", "setting": "[1]; 4.44 µM", "result": "1.19 ± 0.025"}, {"measurement": "BioMAP readout fold decrease", "setting": "[1]; 13.3 µM", "result": "1.04 ± 0.012"}, {"measurement": "BioMAP readout fold decrease", "setting": "[1]; 40 µM", "result": "1.49 ± 0.13"}]}, {"target": "3C_hLADR", "values": [{"measurement": "BioMAP readout fold decrease", "setting": "[1]; 1.48 µM", "result": "1.04 ± 0.038"}, {"measurement": "BioMAP readout fold decrease", "setting": "[1]; 4.44 µM", "result": "1.55 ± 0.048"}, {"measurement": "BioMAP readout fold decrease", "setting": "[1]; 13.3 µM", "result": "4.27 ± 0.47"}, {"measurement": "BioMAP readout fold decrease", "setting": "[1]; 40 µM", "result": "7.36 ± 0.11"}]}]}
